These results are taken from the supplement of paper PMC7366291.

Counter-ions that a name gives are not always drawn. ± gives the standard deviation or the standard deviation of the averaged measurements.

Common to all, as to conditions: 25 µM; exposure: 24-48 hpf
Test [1] deals with Danio rerio Tg(wt1b:EGFP) embryo, pronephros. The test can be described thus: glomerular separation, fold change vs DMSO control; higher = glomeruli further apart (abnormal). A digest of the protocol: (§1)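 Features are reported as fold changes against the mean of same-day DMSO-treated embryos. Before that, values more than 2 SD away from the feature mean were excluded. The embryos, dechorionated Tg(wt1b:EGFP) zebrafish, had been exposed from 24 to 48 hpf at 28.5°C to 25 μM compound in 0.5% DMSO in HEPES-buffered E3 with 0.003% PTU, and distances and angles came from 16 manually set points on maximum projections of dorsal pronephros images in Fiji.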

For test [2] the test system is unchanged. As to the kind of experiment: glomerular width (mean of left and right), fold change vs DMSO control; higher = wider glomerulus. A digest of the protocol: as §1
The test system is the same in test [3]. As to the kind of experiment: fraction of imaged embryos annotated as normal kidney; higher = less nephrotoxic; extreme values may be limits of the assay. A digest of the protocol: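 Embryos of the Tg(wt1b:EGFP) zebrafish line were dechorionated and held in 12-well plates with 25 μM compound in 0.5% DMSO and 5 mM HEPES-buffered E3 containing 0.003% PTU, from 24 to 48 hpf at 28.5°C. Larvae were then anaesthetised with tricaine, set dorsal side up in agarose-filled 96-well plates, and their pronephroi imaged by widefield fluorescence at 470 nm over 10 z-slices. Each value is the fraction of embryos per treatment placed in the normal-kidney category after manual annotation of maximum projections.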

Test [4] shares this test system. The test can be described thus: pronephric angle neck segment to proximal convoluted tubule (mean of left and right), fold change vs DMSO control; higher = larger pronephric angle. The essentials:
as §1

Take `CCOC(=O)c1cncn1[C@H](C)c1ccccc1` [Etomidate]: in test [1], the glomerular separation was determined as 0.978 ± 0.27. Besides, the glomerular width in test [2] was found to be 0.949 ± 0.067. Further, in test [3], the “fraction of imaged embryos annotated as normal kidney” value (“fraction of imaged embryos annotated” for short) came to 0.833. Besides, the “pronephric angle neck segment” value in test [4] was found to be 1.03 ± 0.011.
As for `C[C@]12CC[C@H](O)C[C@@H]1CC[C@@H]1[C@@H]2CC[C@]2(C)C(=O)CC[C@@H]12` [Epiandrosterone], the glomerular separation in test [1] was 1.72 ± 0.71. This compound also had a glomerular width in test [2] of 0.905 ± 0.061. Besides, in test [3], the “fraction of imaged embryos annotated” value was 0.417. In addition, the “pronephric angle neck segment” value in test [4] is 1.04 ± 0.022.
In the case of `CC(C)(N)Cc1ccccc1` [Phentermine hydrochloride], in test [1], the glomerular separation was determined as 0.886 ± 0.21. This compound returned a glomerular width in test [2] of 0.981 ± 0.035. Besides, the “fraction of imaged embryos annotated” value in test [3] worked out at 0.917. In addition, the “pronephric angle neck segment” value in test [4] was determined as 0.979 ± 0.031.
Regarding `C[C@@H]1CC[C@H]2[C@@H](C)C(=O)O[C@@H]3O[C@@]4(C)CC[C@@H]1[C@]32OO4` [Artemisinin], in test [1], the glomerular separation worked out at 0.996 ± 0.38. Also, in test [2], the glomerular width was found to be 0.9517 ± 0.0011. For the same compound, in test [3], the “fraction of imaged embryos annotated” value came to 1. For the same compound, the “pronephric angle neck segment” value in test [4] was found to be 1.05 ± 0.054.
Regarding `CN1[C@@H]2C[C@@H](OC(=O)[C@H](CO)c3ccccc3)C[C@H]1[C@@H]1O[C@@H]12` [Scopolamine hydrochloride], in test [1], the glomerular separation came to 0.986 ± 0.42. In test [2], this compound showed a glomerular width of 1.09 ± 0.054. The “fraction of imaged embryos annotated” value in test [3] is 0.833. The “pronephric angle neck segment” value in test [4] worked out at 0.984 ± 0.036.
`C[C@@H]1O[C@@H](O[C@@H]2C=C3CC[C@@H]4[C@H](CC[C@]5(C)[C@@H](c6ccc(=O)oc6)CC[C@]45O)[C@@]3(C)CC2)[C@H](O)[C@H](O)[C@H]1O` [Proscillaridin A]: in test [1], the glomerular separation was 3.66 ± 1.1. Moreover, the glomerular width in test [2] was 0.716 ± 0.029. The “fraction of imaged embryos annotated” value in test [3] amounted to 0. In test [4], the “pronephric angle neck segment” value came to 1.2604 ± 0.00066.
`CC(=O)OCC1=C(C(=O)O)N2C(=O)[C@@H](N)[C@H]2SC1` [Cephalosporanic acid, 7-amino]: the glomerular separation in test [1] turned out to be 0.819 ± 0.17. Further, the glomerular width in test [2] amounted to 1.136 ± 0.0094. Besides, in test [3], the “fraction of imaged embryos annotated” value turned out to be 1. The “pronephric angle neck segment” value in test [4] turned out to be 0.977 ± 0.06.
As to `CN1[C@@H]2CC[C@H]1C[C@@H](OC1c3ccccc3CCc3ccccc31)C2` [Deptropine citrate], the glomerular separation in test [1] worked out at 0.934 ± 0.35. In test [2], this compound displayed a glomerular width of 0.947 ± 0.035. Besides, the “fraction of imaged embryos annotated” value in test [3] turned out to be 1. Also, the “pronephric angle neck segment” value in test [4] was determined as 0.939 ± 0.061.
Consider `C[C@]12CCC(=O)C=C1CC[C@@H]1[C@@H]2C(=O)C[C@]2(C)C(=O)CC[C@@H]12` [Adrenosterone], for which the glomerular separation in test [1] turned out to be 0.651 ± 0.16. Besides, in test [2], the glomerular width was determined as 1.005 ± 0.0024. The “fraction of imaged embryos annotated” value in test [3] was determined as 1. Moreover, in test [4], the “pronephric angle neck segment” value stood at 0.958 ± 0.021.
In turn, `S=C(NC1CCCCC1)N1CCC(c2cnc[nH]2)CC1` [Thioperamide maleate] displayed a glomerular separation in test [1] of 1.28 ± 0.6. Besides, in test [2], the glomerular width turned out to be 0.974 ± 0.011. In addition, the “fraction of imaged embryos annotated” value in test [3] was determined as 0.917. Moreover, the “pronephric angle neck segment” value in test [4] was found to be 1.06 ± 0.013.
With `C[C@]12CCC(=O)C(O)=C1CC[C@@H]1[C@@H]2CC[C@]2(C)C(=O)CC[C@@H]12` [Formestane], in test [1], the glomerular separation is 1.16 ± 0.45. Besides, the glomerular width in test [2] came out at 0.866 ± 0.031. Moreover, the “fraction of imaged embryos annotated” value in test [3] was determined as 0.917. In addition, in test [4], the “pronephric angle neck segment” value came to 0.9657 ± 0.0071.
`CC[N+]1(C)CCCC(OC(=O)C(O)(c2ccccc2)c2ccccc2)C1` (stereo not given) [Pipenzolate bromide] displayed a glomerular separation in test [1] of 0.89 ± 0.28. For the same compound, in test [2], the glomerular width was 1.051 ± 0.0016. The “fraction of imaged embryos annotated” value in test [3] stood at 0.909. In addition, the “pronephric angle neck segment” value in test [4] was 0.981 ± 0.037.
The matching figures for `O=[N+]([O-])O[C@H]1CO[C@H]2[C@@H]1OC[C@H]2O[N+](=O)[O-]` [Isosorbide dinitrate]: 1.15 ± 0.34, 0.9189 ± 0.0074, 0.833 and 1.02 ± 0.024.
In test [1], `CNC(=O)Oc1ccc2c(c1)[C@]1(C)CCN(C)[C@@H]1N2C` [Eserine hemisulfate salt] returned a glomerular separation of 1.12 ± 0.17. Besides, the glomerular width in test [2] worked out at 1 ± 0.0036. Further, the “fraction of imaged embryos annotated” value in test [3] is 1. Besides, the “pronephric angle neck segment” value in test [4] came to 0.981 ± 0.013.
With `C1CCc2nnnn2CC1` [Pentylenetetrazole], in test [1], the glomerular separation turned out to be 0.925 ± 0.28. Moreover, the glomerular width in test [2] turned out to be 0.994 ± 0.07. Moreover, the “fraction of imaged embryos annotated” value in test [3] was found to be 0.8. Also, the “pronephric angle neck segment” value in test [4] turned out to be 0.956 ± 0.021.
`C[C@]12N[C@H](Cc3ccccc31)c1ccccc12` [Dizocilpine maleate] yielded a glomerular separation in test [1] of 0.888 ± 0.31. In addition, in test [2], the glomerular width worked out at 1.03 ± 0.077. In addition, the “fraction of imaged embryos annotated” value in test [3] was 0.917. In test [4], the “pronephric angle neck segment” value was found to be 0.978 ± 0.071.
For `O=C1CC[C@@]2(O)[C@H]3Cc4ccc(O)c5c4[C@@]2(CCN3CC2CC2)[C@H]1O5` [Naltrexone hydrochloride dihydrate], the glomerular separation in test [1] is 0.749 ± 0.22. For the same compound, the glomerular width in test [2] worked out at 1.124 ± 0.0082. Also, the “fraction of imaged embryos annotated” value in test [3] came to 0.833. In addition, in test [4], the “pronephric angle neck segment” value was found to be 1.03 ± 0.058.
`NCC1(CC(=O)O)CCCCC1` [Gabapentin] had a glomerular separation in test [1] of 0.802 ± 0.29. In addition, in test [2], the glomerular width amounted to 0.9761 ± 0.0014. Further, in test [3], the “fraction of imaged embryos annotated” value was determined as 0.75. Further, the “pronephric angle neck segment” value in test [4] is 0.981 ± 0.016.
As for `CN(C)C(=O)Oc1cc(OC(=O)N(C)C)cc(C(O)CNC(C)(C)C)c1` (stereo not given) [Bambuterol hydrochloride], the glomerular separation in test [1] stood at 0.925 ± 0.31. The glomerular width in test [2] was 0.915 ± 0.035. Besides, the “fraction of imaged embryos annotated” value in test [3] was determined as 1. For the same compound, the “pronephric angle neck segment” value in test [4] turned out to be 1.01 ± 0.021.
The compound `CC(Cc1ccc(O)cc1)NCC(O)c1cc(O)cc(O)c1` (stereo not given) [Fenoterol hydrobromide] showed a glomerular separation in test [1] of 1.33 ± 0.53. For the same compound, in test [2], the glomerular width was 1.051 ± 0.0075. Further, the “fraction of imaged embryos annotated” value in test [3] was 1. The “pronephric angle neck segment” value in test [4] was determined as 0.916 ± 0.028.
Compound `COc1ccc(Cc2nccc3cc(OC)c(OC)cc23)cc1OC` [Papaverine hydrochloride] displayed a glomerular separation in test [1] of 0.972 ± 0.22. For the same compound, the glomerular width in test [2] came to 1.04 ± 0.065. Also, the “fraction of imaged embryos annotated” value in test [3] worked out at 0.833. Also, in test [4], the “pronephric angle neck segment” value came out at 0.968 ± 0.018.
Compound `CN1CCN(C(=O)OC2c3nccnc3C(=O)N2c2ccc(Cl)cn2)CC1` (stereo not given) [Zopiclone] came in with a glomerular separation in test [1] of 1.06 ± 0.41. Also, the glomerular width in test [2] was 0.93 ± 0.014. In test [3], the “fraction of imaged embryos annotated” value came out at 1. In test [4], the “pronephric angle neck segment” value is 0.98709 ± 0.00059.
Take `C[C@]12CC[C@@H]3c4ccc(OC(=O)N(CCCl)CCCl)cc4CC[C@H]3[C@@H]1CC[C@@H]2O` [Estramustine]: in test [1], the glomerular separation is 2.15 ± 0.79. Besides, in test [2], the glomerular width was found to be 0.792 ± 0.018. Moreover, the “fraction of imaged embryos annotated” value in test [3] amounted to 0.333. The “pronephric angle neck segment” value in test [4] worked out at 1.1 ± 0.03.
Turning to `COc1ccc(C(=O)N2CCCC2=O)cc1` [Aniracetam], in test [1], the glomerular separation turned out to be 0.837 ± 0.17. The glomerular width in test [2] was 1.06 ± 0.052. Moreover, the “fraction of imaged embryos annotated” value in test [3] turned out to be 0.75. Moreover, in test [4], the “pronephric angle neck segment” value was 1.02 ± 0.019.
As to `CC1OC(OC2/C=C/C=C/C=C/C=C/CC/C=C/C=C/[C@H](C)[C@@H](O)[C@@H](C)[C@H](C)OC(=O)CC(O)CC(O)CC(O)CCC(O)C(O)C[C@]3(O)CC(O)C(C(=O)O)C(C2)O3)C(O)C(N)C1O` (stereo not given in full) [Nystatine], the glomerular separation in test [1] stood at 0.778 ± 0.16. In test [2], this compound came in with a glomerular width of 0.994 ± 0.05. Also, the “fraction of imaged embryos annotated” value in test [3] worked out at 1. Moreover, the “pronephric angle neck segment” value in test [4] came to 1.05 ± 0.053.
